In PubChem BioAssay (NCI) one finds growth data, which are given here for 14 molecules.

Among the test systems are NCI-H23 lung; NCI-H226 lung; NCI-H322M lung; HOP-62 NSCLC; NCI-H460 lung; HOP-92 NSCLC; NCI-H522 lung; A549/ATCC NSCLC; 786-0 renal; COLO 205 colon.
Common to all, as to assay: NCI-60 one-dose screen, 48 h (100 = growth as untreated, 0 = no growth, -100 = all killed)
Common to all, as to conditions: 10 µM unless noted

Compounds without any hit were thinned out: in the full panel of roughly 83,000, 20% have a hit.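 The test compound was applied at a single concentration to cells in 96-well plates for 48 hours, and percent growth was recorded.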 Values without a mark were called inactive. Calls of active or inactive are those of the source. Rule for the calls: active = growth percent below 10; inactive = the rest.

With `Cc1ccc(-c2nc(/C=N/Nc3cc(C)nc4ccc(Br)cc34)c(C)o2)cc1`, the growth is 79.2% in the test on NCI-H23 lung; 86.6% in the test with NCI-H226 lung; -36.8% (active) with NCI-H322M lung; 97.7% in the test on HOP-62 NSCLC; -81% (active) with NCI-H460 lung; 18.9% in the test with HOP-92 NSCLC. For the same molecule, the growth in the test with NCI-H522 lung was -67.1% (active); in the test with A549/ATCC NSCLC, -56.1% (active); in the test with 786-0 renal, -67% (active); in the test with COLO 205 colon, -68.6% (active).
For the molecule `COc1cc(-c2c3sc(=O)[nH]c3nc3c2c(=O)[nH]n3C(C)C)cc2c1OCO2`, the growth in the test on NCI-H23 lung was 108%; in the test with NCI-H226 lung it was 96.3%; in the test with NCI-H322M lung, 99.9%; with HOP-62 NSCLC it was 107%; in the test on NCI-H460 lung it was 101%; in the test with HOP-92 NSCLC, 114%. The growth is 96.8% with NCI-H522 lung, 94.8% in the test with A549/ATCC NSCLC, 106% with 786-0 renal and 119% in the test with COLO 205 colon.
As for `O=C1Nc2ccccc2/C1=C/C(=N/c1nnc(-c2ccccc2)s1)c1ccccc1`, the growth with NCI-H23 lung was 45.7%; in the test on NCI-H226 lung, 86.5%; with NCI-H322M lung it was 95.7%; in the test on HOP-62 NSCLC, 57%; in the test on NCI-H460 lung, 88.2%; in the test on HOP-92 NSCLC it was 45.4%. In addition, the growth in the test with NCI-H522 lung was -59.3% (active); in the test with A549/ATCC NSCLC, 80.2%; with 786-0 renal it was -19.3% (active); in the test on COLO 205 colon, 2.53% (active).
Regarding `O=c1c2cccc3c(NC4CCCCC4)ccc(c32)c2nc3ccccc3n12`, the growth in the test with NCI-H23 lung was 46%; in the test on NCI-H226 lung, 72%; with NCI-H322M lung, 82.3%; with HOP-62 NSCLC it was 90.6%; in the test on NCI-H460 lung, 34.7%; in the test on HOP-92 NSCLC it was 48.4%. The growth was 61.5% with NCI-H522 lung, 66.5% in the test with A549/ATCC NSCLC, 108% in the test on 786-0 renal and 75.6% with COLO 205 colon.
As to `COc1ncc(-c2ccc3ncnc(Nc4cccc(Cl)c4)c3c2)cc1NS(C)(=O)=O`, the growth with NCI-H23 lung was 37.4%; with NCI-H226 lung, 47.2%; with NCI-H322M lung, -6.97% (active); with HOP-62 NSCLC, 56.6%; with NCI-H460 lung it was 28.3%; in the test with HOP-92 NSCLC, -14.7% (active). In addition, the growth with NCI-H522 lung was 33.3%; in the test on A549/ATCC NSCLC it was 15.8%; in the test with 786-0 renal, 46.2%; in the test with COLO 205 colon it was 41.5%.
As for `COc1cc(C2C(C(=O)c3cccs3)=C(O)C(=O)N2CCN2CCOCC2)cc(OC)c1OC` (stereo not given), the growth with NCI-H23 lung is 103%; in the test on NCI-H226 lung, 103%; in the test on NCI-H322M lung, 102%; with HOP-62 NSCLC it was 107%; in the test with NCI-H460 lung, 101%; in the test with HOP-92 NSCLC it was 99.8%. The growth is 92.2% with NCI-H522 lung, 104% in the test with A549/ATCC NSCLC, 103% in the test on 786-0 renal and 111% in the test with COLO 205 colon.
For `COc1ccc2nc3cc(Cl)ccc3c(N3CCN(c4ccnc(N5CCOCC5)n4)CC3)c2c1`, the growth with NCI-H23 lung was 46.1%; in the test with NCI-H226 lung it was 89.2%; in the test on NCI-H322M lung, 94.4%; in the test on HOP-62 NSCLC it was 71.5%; with NCI-H460 lung, 76.5%; with HOP-92 NSCLC, 56.3%. Moreover, the growth is -51.4% (active) with NCI-H522 lung, 95.2% in the test on A549/ATCC NSCLC, 92.8% in the test with 786-0 renal and 31.1% with COLO 205 colon.
Take `Cc1cc(Nc2nc(N3CCN(C)CC3)nc3ccccc23)n[nH]1`: the growth in the test with NCI-H23 lung was 91.6%; in the test on NCI-H226 lung, 81.6%; with NCI-H322M lung, 86.4%; in the test on HOP-62 NSCLC it was 81.4%; in the test on NCI-H460 lung it was 69.6%; in the test on HOP-92 NSCLC, 59.8%. Further, the growth in the test with NCI-H522 lung was 41.2%; in the test on A549/ATCC NSCLC, 65.2%; in the test with 786-0 renal, 59.8%; in the test with COLO 205 colon, 58%.
With `Cc1cccc(NC(=O)c2sc3nc4c(cc3c2N)C(=O)CCC4)c1`, the growth in the test on NCI-H23 lung was 53.1%; in the test on NCI-H226 lung, 56.6%; in the test with NCI-H322M lung, 37.2%; in the test with HOP-62 NSCLC, 42.9%; in the test with NCI-H460 lung, 6.09% (active); in the test with HOP-92 NSCLC, 64.5%. In addition, the growth in the test with NCI-H522 lung is 11.7%; with A549/ATCC NSCLC it was 31.4%; with 786-0 renal, 31.3%; with COLO 205 colon it was 3% (active).
For the molecule `CCCCCCCCCC(=O)Oc1ccc(/C(=C(/C)Cc2cccc(OC)c2)c2ccc(OCCN(C)C)cc2)cc1`, the growth in the test on NCI-H23 lung was 99.3%; with NCI-H226 lung it was 114%; in the test with NCI-H322M lung it was 107%; in the test with HOP-62 NSCLC, 111%; with NCI-H460 lung, 112%; in the test on HOP-92 NSCLC, 113%. Moreover, the growth in the test on NCI-H522 lung was 97%; in the test on A549/ATCC NSCLC, 108%; in the test with 786-0 renal it was 103%; with COLO 205 colon, 118%.
Regarding `CC(C)C1=C[C@@]23CC[C@@H]4[C@](C)(CCC[C@@]4(C)C(=O)OCC#CCN4CCCC4)[C@H]2C[C@@H]1[C@H]1C(=O)OC(=O)[C@H]13`, the growth was 94.9% with NCI-H23 lung; 96.1% with NCI-H226 lung; 88.5% in the test on NCI-H322M lung; 91.9% in the test on HOP-62 NSCLC; 103% in the test with NCI-H460 lung; 94.1% in the test on HOP-92 NSCLC. For the same molecule, the growth in the test on NCI-H522 lung is 78.7%; with A549/ATCC NSCLC it was 98.4%; in the test on 786-0 renal, 103%; with COLO 205 colon, 111%.
For the molecule `CN1CCN(Cc2ccc(NC(=O)c3cncc(C#Cc4cnc(N)c5cccnc45)c3)cc2C(F)(F)F)CC1`, the growth was 11.4% with NCI-H23 lung; -18.6% (active) in the test with NCI-H226 lung; 26.4% in the test on NCI-H322M lung; -0.449% (active) in the test with HOP-62 NSCLC; 7.81% (active) in the test with NCI-H460 lung; -26.2% (active) with HOP-92 NSCLC. Further, the growth is 28.4% in the test on NCI-H522 lung, 29% in the test on A549/ATCC NSCLC, 32.8% in the test with 786-0 renal and -20.5% (active) in the test with COLO 205 colon.
With `C[C@@]1(N2C(=O)OC[C@@H]2c2ccccc2)C(=O)N([C@H](CC(=O)N2CCC(N3CCCCC3)CC2)C(=O)NCc2cccc(C(F)(F)F)c2)[C@@H]1/C=C/c1ccccc1`, the growth in the test on NCI-H23 lung is 78.8%; in the test with NCI-H226 lung, 89.6%; with NCI-H322M lung, 72.8%; in the test with HOP-62 NSCLC it was 84.7%; in the test with NCI-H460 lung, 2.37% (active); in the test on HOP-92 NSCLC, 64.4%. Also, the growth is -9.84% (active) with NCI-H522 lung, 54.6% with A549/ATCC NSCLC, 70% in the test on 786-0 renal and -67.1% (active) with COLO 205 colon.
On to `COc1ccc(C2CC(=O)Nc3c2c(C)nn3-c2nc3ccccc3[nH]2)cc1` (stereo not given), for which the growth in the test with NCI-H23 lung is 99.1%; in the test on NCI-H226 lung, 101%; in the test with NCI-H322M lung it was 53.9%; in the test on HOP-62 NSCLC, 116%; in the test with NCI-H460 lung, 20.8%; in the test on HOP-92 NSCLC, 89.1%. The growth was 98.2% in the test with NCI-H522 lung, 97.4% in the test with A549/ATCC NSCLC, 106% with 786-0 renal and 129% with COLO 205 colon.
